Compound activity (PubChem)
Mdm2-MdmX inh – disrupts the human Mdm2-MdmX interaction; actives 3% (n = 330,000); O15151+Q00987; inhibition, % at 8 µM; SaOS-2 split-luciferase Mdm2/MdmX complementation, luminescence;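 active means inhibition of at least 50% at 8 µM in the primary screen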
Target sequence (O15151 whole entry, looked up): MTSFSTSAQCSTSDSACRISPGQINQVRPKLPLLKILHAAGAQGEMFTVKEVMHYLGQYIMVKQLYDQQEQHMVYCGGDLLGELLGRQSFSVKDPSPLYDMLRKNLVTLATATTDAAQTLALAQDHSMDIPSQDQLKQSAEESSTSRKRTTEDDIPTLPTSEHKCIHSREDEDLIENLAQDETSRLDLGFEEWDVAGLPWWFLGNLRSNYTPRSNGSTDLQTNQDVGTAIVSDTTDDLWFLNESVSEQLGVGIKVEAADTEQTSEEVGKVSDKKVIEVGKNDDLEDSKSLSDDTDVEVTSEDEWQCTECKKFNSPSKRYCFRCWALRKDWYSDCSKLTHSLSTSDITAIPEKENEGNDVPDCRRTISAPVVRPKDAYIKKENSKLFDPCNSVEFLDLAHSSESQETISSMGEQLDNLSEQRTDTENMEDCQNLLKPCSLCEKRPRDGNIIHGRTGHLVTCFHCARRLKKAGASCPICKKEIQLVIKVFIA
Target sequence (Q00987 whole entry, looked up): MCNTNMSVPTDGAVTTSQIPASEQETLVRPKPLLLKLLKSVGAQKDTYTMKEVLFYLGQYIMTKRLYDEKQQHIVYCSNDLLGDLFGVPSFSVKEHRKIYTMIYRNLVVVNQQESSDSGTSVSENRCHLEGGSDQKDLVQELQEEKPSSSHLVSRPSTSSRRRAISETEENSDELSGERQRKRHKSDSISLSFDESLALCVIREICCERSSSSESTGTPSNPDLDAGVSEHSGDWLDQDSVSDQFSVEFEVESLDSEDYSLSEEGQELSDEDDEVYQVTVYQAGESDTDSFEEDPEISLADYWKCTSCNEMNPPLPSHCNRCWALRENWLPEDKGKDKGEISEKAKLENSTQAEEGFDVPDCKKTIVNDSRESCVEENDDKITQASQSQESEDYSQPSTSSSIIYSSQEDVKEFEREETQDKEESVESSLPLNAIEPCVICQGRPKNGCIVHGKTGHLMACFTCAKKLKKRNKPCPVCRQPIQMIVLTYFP
SKKanGAS inh – inhibitors of SKKanGAS S. pyogenes growth in kanamycin (SK-promoter or general growth effect); BacTiter-Glo, 6 h; inhibition, % at 7.5 µM; actives 1.3% (n = 300,000); AID 1662;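 active means mean replicate score, as percent of positive control median, at least 50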;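 further: strain carries kanamycin resistance gene driven by streptokinase promoter and grows in 40 µg/ml kanamycin; loss of luminescence reflects streptokinase promoter inhibition or plain growth inhibition; 0% = median of DMSO wells and 100% = positive control at its reference dose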
MPTP inh – blocks calcium-induced mitochondrial swelling; isolated mouse mitochondria, Ca2+ swelling absorbance, 30 min; inhibition, % at 10 µM; actives 1.4% (n = 360,000);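 active means inhibition of 50% or more, scaled per plate between neutral and stimulator controls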;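 further: 0% = DMSO wells given calcium and 100% = 1 mM EGTA wells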
Beta apoptosis – beta cell apoptosis inhibition; INS-1E cytokine-induced death, ATP luminescence, 48 h; percent of positive-control rescue, neutral wells zero; actives 0.8% (n = 300,000); protection from apoptosis, % (concentration not given with the values);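 active means Every replicate reaches about 75%, or at least half do and their mean reaches it too, limit read from the data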;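 further: 0% = cytokine-treated negative control wells and 100% = positive control rescue; higher means more ATP so stronger rescue from cytokine killing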
GRIN3A LBD mod – modulates the human NR3A ligand-binding domain. NR3A LBD differential scanning fluorimetry, Tm shift; 0% = protein alone, 100% = glycine-bound protein. actives 2.5% (n = 340,000). Tm shift relative to glycine control, % at 25 µM;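 active means melting temperature shift of at least 10% of the positive control shift, at one fixed dose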
CSC inhib – blocks cancer stem cells; cancer stem cell-like cells viability, luminescence; inhibition, % at 7.5 µM; actives 1.1% (n = 300,000); AID 2717; in the data active means inhibition above about 75%; tested in HMLE shEcad cells
MPTP counter – mitochondrial membrane potential, counter-screen; isolated mitochondria, Rhodamine 123 fluorescence; actives 78% (n = 5,000); inhibition, % at 10 µM; shares compounds with MPTP inh; in the data active means inhibition above about 22%;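 further: 0% = DMSO vehicle and 100% = positive control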
MPTP abs DR – MPTP inhibition, dose response swelling confirmation. IC50, µM. shares compounds with MPTP inh. AID 651561. isolated mitochondria swelling, absorbance. actives 58% (n = 780); in the data active means IC50 below about 20 µM
MPTP counter DR – MPTP inhibitor counter-screen activity, dose response; shares compounds with MPTP inh; actives 49% (n = 780); IC50, µM; isolated mitochondria counterscreen, fluorescence read-out; in the data active means IC50 below about 80 µM
* marks the source's active call; other numbers are inactive results; i = inactive; . = no result shown. This is a sample that favours compounds with a hit; in the whole collection about 6.9% have one here.

SMILES | Mdm2-MdmX inh | SKKanGAS inh | MPTP inh | Beta apoptosis | GRIN3A LBD mod | CSC inhib | MPTP counter | others
CCNC(=O)Nc1cc(S(=O)(=O)Nc2ccc(OC)cc2)ccc1N1CCOCC1 | 27 | . | 94* | 89* | 0 | -13 | 93*
O=C(N/N=C/c1cccc(NC(=O)c2ccc(Cl)cc2)c1)c1cccc(O)c1 | -40 | 10 | 1 | 15 | 10 | 36 | .
CCN(CC(=O)Nc1ccc2c(c1)OCCO2)C(=O)/C=C/c1cc(Br)ccc1OC | . | . | -2 | . | . | . | .
CCOc1ccc(/C=N/NC(=O)CN2CCCCCCC2)cc1 | 8 | -3 | 1 | -3 | 0 | -6 | .
Cc1nnc(SCC(=O)Nc2ccc([N+](=O)[O-])cc2)n1C | -11 | -2 | -2 | 1 | -3 | -5 | .
CC12CCC(=O)N1C(C(=O)Nc1ccc(Cl)c(S(=O)(=O)N3CCCCC3)c1)CS2 (centres undefined) | 36 | 28 | 1 | 5 | 1 | 26 | .
CCOC(=O)c1ccc(NC(=O)Nc2nc3ccccc3s2)cc1 | . | . | 83* | . | . | . | 91*
COc1ccc(OC)c(S(=O)(=O)N2CCC(C(=O)NCc3ccc4c(c3)OCO4)CC2)c1 | 2 | -3 | 1 | -2 | 1 | -6 | .
COc1cc(S(=O)(=O)Nc2ccc3nc(C)sc3c2)ccc1NC(C)=O | 25 | . | 68* | 0 | -1 | 8 | 86*
C/C(=N\NC(=O)c1ccccc1O)C1C(=O)c2ccccc2C1=O | 21 | 52* | 64* | 32 | 12* | 48 | 70*
Cc1cc(=O)oc2cc(O)cc(OCc3ccccc3)c12 | . | . | 78* | . | 1 | . | 98*
O=C(CSc1nnc(Cn2nnc3ccccc32)o1)N(Cc1ccc(Cl)cc1)c1ccccc1 | 17 | 8 | 96* | 99* | 1 | 16 | 103*
C=C(C)CSc1cc(C)c(C#N)c2nc3ccccc3n12 | 7 | 16 | 54* | 0 | -25 | . | 56*
CC1CCc2c(sc(NC(=O)CSc3ncn[nH]3)c2C#N)C1 (centres undefined) | 36 | 6 | 52* | -19 | -5 | 38 | 26*
CCc1c(C2(O)CCCCC2)[nH]c2cc(C(F)(F)F)ccc12 | 45 | 34 | 82* | 109* | -4 | 130* | 86*
Cc1cc(C(=O)NC2CCCc3c2cnn3-c2ccc(C)c(C)c2)nc(C)n1 (centres undefined) | 4 | 17 | 0 | -14 | -4 | 26 | .
O=C(Nc1ccccc1)Nc1nnc(/C=C/c2ccccc2Cl)s1 | 11 | -3 | 86* | 3 | 37* | 9 | 43*
CCOc1ccc(CCNC(=O)COC(=O)CNS(=O)(=O)c2ccc(NC(C)=O)cc2)cc1OCC | -1 | 6 | 0 | -2 | -1 | -7 | .
CCC(C)c1ccc(NC(=O)COc2c(F)c(F)c(C(F)(F)F)c(F)c2F)cc1 (centres undefined) | 11 | 67* | 83* | 3 | 4 | 61 | 95*
COc1ccc(CCCNC(=O)C2CCC(=O)N(CC3CCCCC3)C2)cc1 (centres undefined) | 13 | 38 | 0 | 3 | 5 | -13 | .
COC(=O)CCCn1cc(CN2CC(N3CCCCC3)CS2(=O)=O)nn1 (centres undefined) | . | . | 0 | . | . | . | .
c1ccc(-c2nc3cc4ccccc4cc3[nH]2)nc1 | -21 | 10 | -2 | 44 | -20 | 27 | .
COc1cc(C(O)c2nc(-c3cc4ccccc4o3)cs2)ccc1F (centres undefined) | . | . | 59* | . | . | . | 80*
Cc1cccc(NS(=O)(=O)c2cc(C(=O)N3CCOCC3)ccc2Cl)c1 | 14 | 1 | -1 | -4 | -3 | 2 | .
COc1ccc(Cl)cc1C(=O)Nc1ccc(OCC(=O)N2CCOCC2)cc1 | 5 | -5 | 0 | -5 | 0 | 1 | .
SMILES | Mdm2-MdmX inh | SKKanGAS inh | MPTP inh | Beta apoptosis | GRIN3A LBD mod | CSC inhib | MPTP counter | others
CCN(c1cccc(C(F)(F)F)c1)S(=O)(=O)c1ccc2c(c1)CCN2C(=O)C1CC1 | 21 | 9 | 62* | . | 1 | 12 | 64*
Cc1ccc(Cn2c(=O)c3ccccc3n3nc(C)cc23)cc1 | 3 | 0 | 1 | 0 | -8 | 8 | .
O=C1CCc2cc(S(=O)(=O)Nc3ccc(F)cc3)ccc2N1 | 11 | . | 0 | 0 | 0 | -12 | .
Cc1cccnc1NC(=O)CCc1nnc2ccc(N3CCC4(CC3)OCCO4)nn12 | 1 | 0 | -1 | -20 | 2 | 9 | .
COc1ccc(-c2csc(NS(=O)(=O)c3ccc([N+](=O)[O-])cc3)n2)cc1 | -36 | 11 | 84* | 3 | 8 | -13 | 78*
CC(=O)Nc1ccc(C=NNC(=O)c2ccc(NS(=O)(=O)c3cccs3)cc2)cc1 | -5 | . | -1 | -2 | 7 | -7 | .
S=C(NCC1CCCO1)Nc1ccc(Cl)c(Cl)c1 (centres undefined) | 24 | 5 | 60* | 2 | -5 | -9 | 87*
O=C(O)c1ccccc1Nc1cc(Cl)c2nonc2c1[N+](=O)[O-] | 4 | 7 | 2 | 1 | 1 | -10 | .
COc1ccc(O)c(/C=N/NC(=S)Nc2cccc(S(=O)(=O)N(C)C)c2)c1 | . | -2 | 51* | 65 | -6 | 97* | 83*
COc1ccc(S(=O)(=O)Nc2ccc3c(c2)OCO3)cc1OC | 16 | 1 | 1 | -5 | 2 | -12 | .
O=C(NCc1n[nH]c(=S)n1-c1ccc(Br)cc1)c1cccs1 | 17 | 9 | -1 | . | 1 | -18 | .
COc1cc(C(O)c2nc(-c3ccc(N(C)C)cc3)cs2)ccc1F (centres undefined) | . | . | 64* | . | . | . | 66*
FC(F)(F)c1cccc(NC(=S)Nc2ccc(Cl)c(Cl)c2)c1 | 47 | 96* | 81* | 14 | 19* | 42 | 65*
Cc1ccc(Oc2ccc(NC(=O)Cn3ccsc3=N)cc2)cc1 | 36 | 0 | 89* | 0 | 1 | 48 | -25 | MPTP abs DR=6.3*;MPTP counter DR=>80
FC(F)(F)c1nc(SCc2ccc(Cl)cc2Cl)n[nH]1 | -16 | 15 | 63* | . | -4 | . | 90*
Cc1onc(-c2ccccc2Cl)c1C(=O)N(C)CC(=O)Nc1ccc(F)c(F)c1F | 7 | -1 | 0 | 1 | -2 | -8 | .
Cc1noc(C)c1S(=O)(=O)N1CCN(c2ccccc2Cl)CC1 | 11 | . | -1 | . | -2 | . | .
O=C(NC(Cc1c[nH]c2ccccc12)c1nnc2n1CCCCC2)c1ccccc1 (centres undefined) | 5 | -1 | -2 | -5 | 1 | -14 | .
O=C(Nc1nnc(-c2ccccc2)o1)c1cccc(N2C(=O)CCC2=O)c1 | 0 | 0 | 0 | . | -1 | -1 | .
